40 compounds from PubChem BioAssay (NCI) can be followed below.

Compounds without any hit were thinned out: in the full panel of roughly 83,000, 20% have a hit.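 Interpretation: 100, growth as untreated; towards 0, rising growth inhibition; 0, no net growth; 0 to -100, cell death. Compounds scoring below 10 were considered active.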 Values without a mark were called inactive. Activity calls are given as the source filed them.

For this assay, the system named is A498 renal. The assay can be described thus: NCI-60 one-dose screen, 48 h (100 = growth as untreated, 0 = no growth, -100 = all killed). The note with it: 10 µM. Here is the method: Growth inhibition of the A498 human tumor cell line is measured as a screen for anti-cancer activity. Cells are grown in 96 well plates and exposed to the test compound for 48 hours. Compounds are tested at a single concentration, which is 10^-5 M for most compounds. The reported endpoint is percent growth (GI% or GIPRCNT), where numbers from 0 - 100% represent growth inhibition, and numbers from -100% - 0 represent cell death. For example, a value of 40 represents 60% growth inhibition. A value of 0 means no net growth occurred over the course of the experiment. A value of -40 indicates 40% of cells at the beginning of the experiment died by the end of the experiment. A value of -100 means all cells are dead at the end of the experiment.
NCI-60 Human Tumor Cell Lines Screen was performed using the standard one-dose NCI protocol, which is described in more detail at https://dtp.cancer.gov/discovery_development/nci-60/default.htm.
Compounds with GIPRCNT values below 10 were considered active. Activity score was based on GIPRCNT using the following formula: […]
Score is 0 for GIPRCNT values of 100 or above, 50 for GIPRCNT values of 0, and 100 for GIPRCNT values of -100.
For `COc1ccc(-c2nnc(SCC(=O)c3ccccc3)o2)cc1`, the growth is 85.1%.

For the compound `C#CCNCCN1C(=O)c2ccc3c4c(ccc(c24)C1=O)C(=O)N(CCNCC#C)C3=O`, the growth is 94.1%.

As to `CCCCc1ccc(NC(=O)N(CCCl)N=O)cc1`, the growth was 103%.

For the compound `CCOC(=O)C1=C(Nc2ccc(OC)cc2)C(N)=NC1=N`, the growth was 6.8% (active).

`CCCN(CCC)CCCNC(=O)c1cc2c(-c3ccc(OC)c(OC)c3)nn(C)c2s1`: the growth is -0.28% (active).

On to `COc1cccc(C2(C)Nc3ccccc3-c3nc4ccccc4n32)c1` (stereo not given), for which the growth was 95.6%.

On to `Brc1ccc(-c2cn3ccnc3c(-c3ccc(Br)cc3)n2)cc1`, for which the growth is 35.9%.

Take `Cc1noc(C)c1-c1ccc2nc(NC(=O)[C@H]3CCN(C#N)C3)cn2c1`: the growth is 88.9%.

Turning to `Cc1ccc(C)c(S(=O)(=O)NC2c3ccccc3Oc3ccccc32)c1`, the growth was 90.9%.

`CCCCCCOc1ccc(/C=C/C(=O)c2ccc(B(O)O)cc2)cc1`: the growth is 70.4%.

For `COc1cc(CSc2nc3ccc(Cl)cc3c(=O)n2Cc2ccccc2)cc(OC)c1OC`, the growth is 24%.

With `CC(C)/C(=N/O)c1ccccc1`, the growth was 113%.

Regarding `O=C/C=C/c1ccc([N+](=O)[O-])cc1Cl`, the growth is 117%.

For `N=C(N)c1ccc(-c2ccc(-c3ccccc3)s2)s1`, the growth is 32.1%.

Turning to `COc1ccc(Nc2nc(NCc3ccccc3)c3ccccc3n2)cc1`, the growth is 38.9%.

For `COc1ccc(-c2ccc(-c3ccc(C(=N)N)c(F)c3)s2)cc1`, the growth is -97.4% (active).

On to `O=c1ccc2nc(-c3ccccc3)nn(-c3ccccc3)c-2c1`, for which the growth is 84.4%.

On to `Cc1ccc(S(=O)(=O)Nc2cccc3[nH]c(C(F)(F)F)nc23)cc1`, for which the growth was 13.7%.

For `CN(C)c1ccc2cc(-c3cc4c(oc3=O)-c3ccccc3OC4O)c(=O)oc2c1` (stereo not given), the growth is 13.2%.

For `Cn1c([N+](=O)[O-])cnc1/C=C1\Oc2ccc(Br)cc2C1=O`, the growth is -29.7% (active).

Take `CC(C)c1[nH]nc2c(NCc3ccc(-c4ccccn4)cc3)nc(SCCN)nc12`: the growth is -69.5% (active).

As for `CCOC(=O)c1c(Cl)c2c(n1Cc1cccc(OC)c1)-c1oncc1CC2`, the growth is 1.89% (active).

On to `CCC(OC(=O)CC(C)C)c1ccccc1` (stereo not given), for which the growth is 102%.

`CCN(CC)c1ccc(/C=C/C2=[N+](C)c3ccccc3C2(C)C)c(C)c1`: the growth is 3.94% (active).

`COCCNCC(O)Cn1c2ccc(Cl)cc2c2cc(Cl)ccc21` (stereo not given): the growth was 62.6%.

For the compound `Nc1ccccc1NC(=O)CCCCCCC(=O)Nc1ccc2c(c1)/C(=C/c1ccc[nH]1)C(=O)N2`, the growth is -0.734% (active).

Take `CCOc1cc(Br)c(C(C)NC(=O)c2cccc(OC)c2)cc1OCC` (stereo not given): the growth is 54%.

As for `Oc1[nH]c2ccccc2c1/C=c1/cc2c(c(-c3ccc(C(F)(F)F)cc3)n1)=Nc1ccccc1-2`, the growth is 62.6%.

As to `CC(=O)CS(C)(=O)=O`, the growth is 98.8%.

With `CCN(CCCNC(=O)Cc1cc(=O)oc2cc(N(C)C)ccc12)CCNc1ccnc2cc(Cl)ccc12`, the growth was 81.5%.

`N#CCC1CCCC1`: the growth was 91%.

For `COc1c(-c2c3sc(=O)[nH]c3nc3c2c(=O)[nH]n3C(C)C)cc2c(c1OC)OCO2`, the growth was 57.2%.

Consider `CCOC(=O)c1cc2c(n1Cc1cc(OC)cc(OC)c1)-c1oncc1CC2`, for which the growth was 24.9%.

Take `CN(C)c1ccc2c(c1)OC(N)=C(C#N)C2c1ccc2c(c1)CCCN2C` (stereo not given): the growth is -8.42% (active).

As for `Cc1ccc(-n2c(-c3cc4c([nH]c5ccccc54)c(-c4cccc(O)c4)n3)n[nH]c2=S)cc1`, the growth is -40% (active).

As to `CCCCOCCOCCOCc1cc2c(cc1Br)OCO2`, the growth is -60.6% (active).

`COc1cccc(-c2nnc(COc3ccc(-c4nc5ccccc5[nH]4)cc3OC)o2)c1`: the growth was 71.8%.

Consider `O=C(O)CNS(=O)(=O)c1ccc(OCCOc2ccc(S(=O)(=O)NCC(=O)O)cc2)cc1`, for which the growth is 96.4%.

As to `Oc1ccc(/C=N\Nc2ccccn2)c(O)c1`, the growth was 70.7%.

As for `O=C(OCC1OC(n2cc(C(F)(F)F)c(=O)[nH]c2=O)CC1OC(=O)c1ccc([N+](=O)[O-])cc1)c1ccc([N+](=O)[O-])cc1` (stereo not given), the growth was 60.6%.
